From paper PMC13494018
A number with no mark means an inactive call. The rule behind the calls is not given here.

B1: design_610_f34cc193-997c-4684-af32-2a8002718429_895_dldesign_0_cycle1_af2pred (protein)
chain: SSAEALARRTAEAMVRLAERRIREAAEEGLEKARETAEKWARFAEEALPPEVGAETAKRIREAAERIVRRKEEE
B2: design_610_f34cc193-997c-4684-af32-2a8002718429_868_dldesign_0_cycle1_af2pred (protein)
chain: DALAKAQKQAKATAEEAKKKAEEAKAAGNSAAAQMYENGAKVAEEGAKGDLKTVKAAIERGKTLIKAGDAIAAA
B3: design_610_f34cc193-997c-4684-af32-2a8002718429_1045_dldesign_0_cycle1_af2pred (protein)
chain: MTPGELGELALEALRLAAEAARLAAEDPRFAPAAAAFRAAFIEIARGGDPEEALRLYEEGLRLYEAALAAWRAA
B4: design_610_f34cc193-997c-4684-af32-2a8002718429_328_dldesign_0_cycle1_af2pred (protein)
chain: MEAAKAAVEAARAEADALLAAAEASPDPGEATALAVDALRTVSAARREIEATYGPEAGALADAVLAEVRARVAALNRRLIA
B5: design_488_244881a1-ba0c-4c08-ad9c-1f64cf93580a_2145_dldesign_0_cycle1_af2pred (protein)
chain: MKEEEVEKKIEEAAKIAGITMRVLKKLLPDDPFLATQLAMKVAVELGKKVGELAGSEEVEKRAYEAAIEAMMKAAV
B6: design_488_244881a1-ba0c-4c08-ad9c-1f64cf93580a_1921_dldesign_0_cycle1_af2pred (protein)
chain: DKATLAAQAQAVVNATKIAVEAAEKAIKEGDKEAAKKAAEGLKQMVEVAEAMAKQLEAAGADQAVIDAVKEAAEAAKKAAEKAEKFA
B7: design_610_f34cc193-997c-4684-af32-2a8002718429_1156_dldesign_0_cycle1_af2pred (protein)
chain: NPLVKQAEKNYKKAKEMAELGLASTDPLAIRSYAAFGDSLYNNAAELLKKAGKEEEAKKVEAEGEEKKAALLAKAKAAA
B8: design_610_f34cc193-997c-4684-af32-2a8002718429_1084_dldesign_0_cycle1_af2pred (protein)
chain: SAAQQAKQKALELFEQAAKLAAKYDPKAAEKFNKAKEALQAGDLGGALKYATEGVNILAKNASQEAADEVRAIATQGLISYAQAQILA
B9: design_488_244881a1-ba0c-4c08-ad9c-1f64cf93580a_1807_dldesign_0_cycle1_af2pred (protein)
chain: AEEEESRRRAEGAKAFLDQILAAAQASASNPAALAALAASAEANAKSVAAAASPEYAKEVRDYAAKVVAQINALAA
B10: design_610_f34cc193-997c-4684-af32-2a8002718429_954_dldesign_0_cycle1_af2pred (protein)
chain: MEEAKEKAEEAKKEAKEAIEKLRKVAEKAKAHPDGAEIQRRVDIAVAAVKGLLKNAEASPNPEDSLKIYEVAKELAEAERERVEAILK
B11: design_488_244881a1-ba0c-4c08-ad9c-1f64cf93580a_2450_dldesign_0_cycle1_af2pred (protein)
chain: AEERERLTEKARLALEAAESLVAEAERTSPERAAALARSALRFAAEAERYAKEAGDEEIAARAREVRARAEAIL
B12: design_488_244881a1-ba0c-4c08-ad9c-1f64cf93580a_2213_dldesign_0_cycle1_af2pred (protein)
chain: AEAQAALIAAKGYYYLAQSYYTHVANNPSLPAEEKKQAAKNAKEAAEKAEEYAKKAGPEAQPYAEKAKKYAEETKKLAEEYA
B13: design_610_f34cc193-997c-4684-af32-2a8002718429_743_dldesign_0_cycle1_af2pred (protein)
chain: EEEEKKKKAKEYVEKAKKLAEQAAKSTVEQAHQYLGQAVELAAKVHELGVLPEEANKVLAQASANALALA
B14: design_610_f34cc193-997c-4684-af32-2a8002718429_692_dldesign_0_cycle1_af2pred (protein)
chain: SAARAAAAAAVHAKVYAVLEKQAEEALKKAAEVAKKLGDEKFYKEAKKEAEEAKKLAKESPGEGLKAITELKQKVKEAAKKAEA
B15: design_488_244881a1-ba0c-4c08-ad9c-1f64cf93580a_2417_dldesign_0_cycle1_af2pred (protein)
chain: SAALEAAKQAYDDAAKAAEEAAKDPAVAETAAAAKKSLKAFADEMTAFIKASTDEADKQAAADTLKLYAKNITNQLKAAAAAA
B16: design_610_f34cc193-997c-4684-af32-2a8002718429_742_dldesign_0_cycle1_af2pred (protein)
chain: MERAEKLIEKVKEIASLPKSKEEEQEELALKVAEEAAKLTPEEQQKVIQAMLEYAEKSGSTALLRGANRIFAA
B17: design_488_244881a1-ba0c-4c08-ad9c-1f64cf93580a_2073_dldesign_0_cycle1_af2pred (protein)
chain: GSMEELKERAKRIFEEANRVLARASRVATANPAALPLASRAIAEAVRAQELANEALKTDPETGKELLERAEEELREARRYLEEAEAA
B18: design_610_f34cc193-997c-4684-af32-2a8002718429_921_dldesign_0_cycle1_af2pred (protein)
chain: AEAVAVAAMLGLLRNAADHPESAEKLAEIARDMALATGVPAEKVKEVFEEGARYAREKGNEEAAKIIEEKGEEAVKAAKAA
B19: design_488_244881a1-ba0c-4c08-ad9c-1f64cf93580a_2117_dldesign_0_cycle1_af2pred (protein)
chain: AAEEFAKKEAEKAAEVAKTGTPEEAKKAATKLAKKVADAFGVGEALRMLAIAMKMVADDPAKVAAMRAAAAEVQRAAL
B20: design_610_f34cc193-997c-4684-af32-2a8002718429_661_dldesign_0_cycle1_af2pred (protein)
chain: AKAQAEAQLAQGQKLLEQAKKNLASGKNAVAALSNARGAYVLFQGAAYIAAKTDPELAKKAKEAAKQAEELAKQAQAAIAAA
B21: design_488_244881a1-ba0c-4c08-ad9c-1f64cf93580a_1793_dldesign_0_cycle1_af2pred (protein)
chain: EAEELLARARAVEERGAELAAAAEALASVPGAASLKAHVAQALRAAQQAREAVADPEEATRLLRAAEASLRNAELVLEGMKIQAA
B22: design_488_244881a1-ba0c-4c08-ad9c-1f64cf93580a_1954_dldesign_0_cycle1_af2pred (protein)
chain: AAAQEVAQTAAIMDAALIAAKQSPELLKEMMDVAVAHTKASADPAATLAVLKEKAAKIAEEGTPEAAKIAKAAVAEAA
B23: design_488_244881a1-ba0c-4c08-ad9c-1f64cf93580a_1644_dldesign_0_cycle1_af2pred (protein)
chain: KEAVVREAGEALEELLRYASRIDPAEGARLVAEASRILRQAVLGDEEEAEEARERVERLREEARERAEAA
B24: design_488_244881a1-ba0c-4c08-ad9c-1f64cf93580a_1684_dldesign_0_cycle1_af2pred (protein)
chain: AAATAQAKADAAKAKAAVESGQDTSALATGHLLRAYSLDPAVADATLAELKALAAGRGTAVATQAIANFAAGVA
B25: design_610_f34cc193-997c-4684-af32-2a8002718429_291_dldesign_0_cycle1_af2pred (protein)
chain: AEERAKELAEELKELLAKAVADPSKAGEYLGRALELLAELQALAAEHPEVAPYAEEAHRALGAGNKALLAAIAA
B26: design_610_f34cc193-997c-4684-af32-2a8002718429_136_dldesign_0_cycle1_af2pred (protein)
chain: SLNGTAGAGIVELLKALAEAQKWKALDPEFFGAAAKEIAAETAAAAQAAVAGDYEAAIAEVKAGKAVAEKAKKHAAEIA
B27: design_610_f34cc193-997c-4684-af32-2a8002718429_532_dldesign_0_cycle1_af2pred (protein)
chain: MPQAEQAAQAAAKSGESLMKLAESIWSSTPEYRKAHKESILGALEVARDLYEYAAKQGGEEYKKKAEEAKAKYKEVKETL
B28: design_488_244881a1-ba0c-4c08-ad9c-1f64cf93580a_1486_dldesign_0_cycle1_af2pred (protein)
chain: SAAGQLALDTAKTFMQQAKELAKQDPQLALAALQSAKLAADGAIADPATAAQGKALKAEVKAQEAAVKAAAAAAA
B29: design_488_244881a1-ba0c-4c08-ad9c-1f64cf93580a_2241_dldesign_0_cycle1_af2pred (protein)
chain: GAALLAQAQALMKAANATAAAGDTATAAAAWADAAKKLAELAKEAAKEDPAYAATIQAMADMSKYIAEQAKA
B30: design_488_244881a1-ba0c-4c08-ad9c-1f64cf93580a_1769_dldesign_0_cycle1_af2pred (protein)
chain: GEEAKKLKEKADELFAKAKAVLEDPTATKEELTEAAIYASEAAVLYLKAAGLASPEEREEYLKKAVEASKIAIELAAKA
B31: design_610_f34cc193-997c-4684-af32-2a8002718429_938_dldesign_0_cycle1_af2pred (protein)
chain: SPQAELDAFLGETLETSREISAILEKNRDKVPEEVRNKISDLLNKALSYASKAALGVDPEGAAKAKKYLEEAKKLTEEAVKLA
B32: design_610_f34cc193-997c-4684-af32-2a8002718429_489_dldesign_0_cycle1_af2pred (protein)
chain: EKEKKIKELLEKGLEKMKKAAELTGDPGMQTYLKMAENNVKTNSPKDAAKINAELAKIAAGHAASLDPEAAKLVEEAYKLFKEAAKL
B33: design_488_244881a1-ba0c-4c08-ad9c-1f64cf93580a_2397_dldesign_0_cycle1_af2pred (protein)
chain: AVAAAEQRVKEAAAKVAKALADEPFDVIYAAIMKEGEKIGKETGLEKQIKAEAVKEAQAAFVARAKAQIAAA
B34: design_610_f34cc193-997c-4684-af32-2a8002718429_285_dldesign_0_cycle1_af2pred (protein)
chain: LAAEVAAAEAAAAAAAAAAKALGATATAAALRAMAEDAARSTPEEAAAARDFAEAMLTVLTARLAAAKAAAA
B35: design_610_f34cc193-997c-4684-af32-2a8002718429_824_dldesign_0_cycle1_af2pred (protein)
chain: DALVAEARRLLQEAARLLGTGSAAYIAGDKAAAVAAFKEAIGLAKKALELAKAAGDEALAASAQGLIELAEGLLAAAEA
B36: design_610_f34cc193-997c-4684-af32-2a8002718429_112_dldesign_0_cycle1_af2pred (protein)
chain: MEEVKEEVIKVIEEAAAKAKKAIEADPSTAWAHASAAYATASKAIIANAPKLSPEEMTEVGEVFLKNMKELTEHAKAVAAA
B37: design_610_f34cc193-997c-4684-af32-2a8002718429_113_dldesign_0_cycle1_af2pred (protein)
chain: AAAAAAAAEKAAAVAAIKEIAEAAKAHAATVGFRALAASAATVVRLAEQGLWTPEGVKKALEVLKAIYEAELAALKAAAA
B38: design_488_244881a1-ba0c-4c08-ad9c-1f64cf93580a_2479_dldesign_0_cycle1_af2pred (protein)
chain: SEEYIKEAEKLLKEAKEVAAVAKASGDPVALRGAAAFADAVKQVALAKAKKASEEVAKKLEEIAKEAEKLAKELRAAAAA

Biological target: CD276, Q5ZPR3
Sequence (Q5ZPR3 whole entry): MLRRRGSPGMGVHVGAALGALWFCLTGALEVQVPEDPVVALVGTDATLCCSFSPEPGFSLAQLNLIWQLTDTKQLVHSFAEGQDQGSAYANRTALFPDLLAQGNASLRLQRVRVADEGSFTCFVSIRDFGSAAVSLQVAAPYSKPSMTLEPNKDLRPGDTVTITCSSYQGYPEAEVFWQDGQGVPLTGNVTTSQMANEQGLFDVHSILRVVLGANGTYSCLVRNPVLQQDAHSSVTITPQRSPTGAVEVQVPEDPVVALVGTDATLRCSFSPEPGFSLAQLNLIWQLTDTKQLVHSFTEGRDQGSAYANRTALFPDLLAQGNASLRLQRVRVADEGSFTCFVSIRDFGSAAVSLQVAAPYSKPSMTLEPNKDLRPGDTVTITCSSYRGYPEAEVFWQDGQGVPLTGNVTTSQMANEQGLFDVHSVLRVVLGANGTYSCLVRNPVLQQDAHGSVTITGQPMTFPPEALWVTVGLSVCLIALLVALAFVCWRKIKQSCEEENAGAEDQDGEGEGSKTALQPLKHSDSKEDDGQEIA

| Binder | binding in a display sort |
| --- | --- |
| B1 | not found |
| B2 | not found |
| B3 | not found |
| B4 | not found |
| B5 | not found |
| B6 | not found |
| B7 | not found |
| B8 | not found |
| B9 | not found |
| B10 | not found |
| B11 | binds (active) |
| B12 | not found |
| B13 | not found |
| B14 | not found |
| B15 | not found |
| B16 | not found |
| B17 | not found |
| B18 | not found |
| B19 | not found |

| Binder | binding in a display sort |
| --- | --- |
| B20 | not found |
| B21 | not found |
| B22 | not found |
| B23 | not found |
| B24 | not found |
| B25 | not found |
| B26 | not found |
| B27 | not found |
| B28 | not found |
| B29 | not found |
| B30 | not found |
| B31 | not found |
| B32 | not found |
| B33 | not found |
| B34 | not found |
| B35 | not found |
| B36 | not found |
| B37 | not found |
| B38 | not found |
